Test results as given in PubChem BioAssay AID1159580 (chemical genetic matrix, 2015).
Where “and” joins values, the source holds several entries; their conditions need not be identical. Equal entries are not always repeated. About 2,000 (36%) of roughly 5,500 compounds were called active. Another 18% or so got no clear call; they are omitted. Rule as the data show it: active = normalized growth mostly below about 0.91 (no sharp cut-off); inconclusive = no clear call, values can overlap the other calls; inactive = mostly above about 0.92. The list shows a part of the results.

Assay: chemical genetic growth profiling, strain panel (AID 1159580);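 also: tested at 20 µM; growth read once vehicle control cultures reached saturation at 30 °C; 1 = growth at the plate median or of vehicle wells; lower values mean less growth of the strain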
Conditions: growth OD

Measured: normalized growth

CN1Cc2c(N)cccc2C(c2ccccc2)C1 (centres undefined)
inactive: S. cerevisiae deletion strains, locus YJR075W, strain HOC1, stronger effect = lower value 1.01 and 0.995 | S. cerevisiae deletion strains, locus YKL009W, strain mrt4, stronger effect = lower value 1 | S. cerevisiae deletion strains, locus YKL068W, stronger effect = lower value 1 | S. cerevisiae deletion strains, locus YKL085W, strain MDH1 (second series), stronger effect = lower value 1.01 | S. cerevisiae deletion strains, locus YKL085W, strain MDH1, stronger effect = lower value 1.01 | S. cerevisiae deletion strains, locus YKL160W, strain elf1, stronger effect = lower value 1.02 | S. cerevisiae deletion strains, locus YKL190W, strain CNB1, stronger effect = lower value 1.01 | S. cerevisiae deletion strains, locus YKR001C, strain vps1, stronger effect = lower value 1 | S. cerevisiae deletion strains, locus YKR026C, strain gcn3, stronger effect = lower value 1.01 | S. cerevisiae deletion strains, locus YKR091W, strain srl3, stronger effect = lower value 1 | S. cerevisiae deletion strains, locus YLL001W, strain dnm1, stronger effect = lower value 1.01 | S. cerevisiae deletion strains, locus YLL026W, stronger effect = lower value 1.01 | S. cerevisiae deletion strains, locus YLL041C, strain sdh2, stronger effect = lower value 1.01 | S. cerevisiae deletion strains, locus YLR027C, strain aat2, stronger effect = lower value 1.02 | S. cerevisiae deletion strains, locus YLR039C, strain RIC1, stronger effect = lower value 1.03 | S. cerevisiae deletion strains, locus YLR058C, strain SHM2, stronger effect = lower value 1 | S. cerevisiae deletion strains, locus YLR102C, strain apc9, stronger effect = lower value 1.01 | S. cerevisiae deletion strains, locus YLR113W, strain HOG1, stronger effect = lower value 0.982 | S. cerevisiae deletion strains, locus YLR221C, strain rsa3, stronger effect = lower value 0.994 | S. cerevisiae deletion strains, locus YLR258W, strain gsy2, stronger effect = lower value 0.99 | S. cerevisiae deletion strains, locus YLR262C, strain YPT6 (second series), stronger effect = lower value 1.03 | S. cerevisiae deletion strains, locus YLR262C, strain YPT6, stronger effect = lower value 1.05 | S. cerevisiae deletion strains, locus YLR268W, strain sec22, stronger effect = lower value 1.02 | S. cerevisiae deletion strains, locus YLR320W, strain mms22, stronger effect = lower value 0.971 | S. cerevisiae deletion strains, locus YLR330W, strain CHS5, stronger effect = lower value 1.01 | S. cerevisiae deletion strains, locus YLR342W, strain FKS1 (second series), stronger effect = lower value 1.06 | S. cerevisiae deletion strains, locus YLR342W, strain FKS1, stronger effect = lower value 1.01 | S. cerevisiae deletion strains, locus YLR357W, strain rsc2, stronger effect = lower value 0.982 | S. cerevisiae deletion strains, locus YLR370C, strain arc18, stronger effect = lower value 1 | S. cerevisiae deletion strains, locus YLR371W, strain rom2, stronger effect = lower value 1.02 | S. cerevisiae deletion strains, locus YLR384C, strain iki3, stronger effect = lower value 1.01 | S. cerevisiae deletion strains, locus YLR418C, strain cdc73, stronger effect = lower value 1.01 | S. cerevisiae deletion strains, locus YML016C, strain PPZ1, stronger effect = lower value 1 | S. cerevisiae deletion strains, locus YML032C, strain rad52, stronger effect = lower value 0.994 | S. cerevisiae deletion strains, locus YML120C, strain ndi1, stronger effect = lower value 1.02 | S. cerevisiae deletion strains, locus YML124C, strain tub3, stronger effect = lower value 1.01 | S. cerevisiae deletion strains, locus YMR058W, strain fet3, stronger effect = lower value 1.02 | S. cerevisiae deletion strains, locus YMR078C, strain ctf18, stronger effect = lower value 1.02 | S. cerevisiae deletion strains, locus YMR125W, strain sto1, stronger effect = lower value 0.995 | S. cerevisiae deletion strains, locus YMR129W, stronger effect = lower value 1.01 | S. cerevisiae deletion strains, locus YMR205C, strain PFK2, stronger effect = lower value 1.04 | S. cerevisiae deletion strains, locus YMR223W, strain ubp8, stronger effect = lower value 1.03 | S. cerevisiae deletion strains, locus YMR231W, strain pep5, stronger effect = lower value 1 | S. cerevisiae deletion strains, locus YMR263W, strain SAP30, stronger effect = lower value 1 | S. cerevisiae deletion strains, locus YMR307W, strain GAS1, stronger effect = lower value 1.02 | S. cerevisiae deletion strains, locus YNL067W, strain RPL9B, stronger effect = lower value 0.988 | S. cerevisiae deletion strains, locus YNL071W, strain lat1, stronger effect = lower value 1.01 | S. cerevisiae deletion strains, locus YNL153C, strain GIM3, stronger effect = lower value 0.969 | S. cerevisiae deletion strains, locus YNL175C, strain NOP13, stronger effect = lower value 0.977 | S. cerevisiae deletion strains, locus YNL183C, strain NPR1, stronger effect = lower value 0.929 | S. cerevisiae deletion strains, locus YNL197C, strain WHI3, stronger effect = lower value 0.984 | S. cerevisiae deletion strains, locus YNL209W, strain ssb2, stronger effect = lower value 0.994 | S. cerevisiae deletion strains, locus YNL224C, strain SQS1, stronger effect = lower value 0.998 | S. cerevisiae deletion strains, locus YNL233W, strain BNI4, stronger effect = lower value 0.981 | S. cerevisiae deletion strains, locus YNL248C, strain rpa49, stronger effect = lower value 1.03 | S. cerevisiae deletion strains, locus YNL250W, strain rad50, stronger effect = lower value 1.02 | S. cerevisiae deletion strains, locus YNL271C, strain bni1, stronger effect = lower value 1.01 | S. cerevisiae deletion strains, locus YNL298W, strain CLA4, stronger effect = lower value 1.01 | S. cerevisiae deletion strains, locus YNL307C, strain MCK1, stronger effect = lower value 1.02 | S. cerevisiae deletion strains, locus YNL322C, strain KRE1 (second series), stronger effect = lower value 1.01 | S. cerevisiae deletion strains, locus YNR049C, strain mso1, stronger effect = lower value 1.02 | S. cerevisiae deletion strains, locus YNR052C, strain pop2, stronger effect = lower value 1.02 | S. cerevisiae deletion strains, locus YOL006C, strain TOP1, stronger effect = lower value 0.997 | S. cerevisiae deletion strains, locus YOL012C, strain htz1 0.779 | S. cerevisiae deletion strains, locus YOL147C, strain pex11, stronger effect = lower value 1.01 | S. cerevisiae deletion strains, locus YOR001W, strain rrp6, stronger effect = lower value 1.02 | S. cerevisiae deletion strains, locus YOR061W, strain CKA2, stronger effect = lower value 1.01 | S. cerevisiae deletion strains, locus YOR069W, strain VPS5, stronger effect = lower value 1.01 | S. cerevisiae deletion strains, locus YOR070C, strain gyp1, stronger effect = lower value 1 | S. cerevisiae deletion strains, locus YOR080W, strain dia2, stronger effect = lower value 1.02 | S. cerevisiae deletion strains, locus YOR083W, strain WHI5 (second series), stronger effect = lower value 0.983 | S. cerevisiae deletion strains, locus YOR083W, strain WHI5, stronger effect = lower value 0.989 | S. cerevisiae deletion strains, locus YOR106W, strain vam3, stronger effect = lower value 1.03 | S. cerevisiae deletion strains, locus YOR136W, strain idh2, stronger effect = lower value 1.01 | S. cerevisiae deletion strains, locus YOR144C, strain elg1, stronger effect = lower value 1.01 | S. cerevisiae deletion strains, locus YOR184W, strain ser1, stronger effect = lower value 1.01 | S. cerevisiae deletion strains, locus YOR231W, strain MKK1, stronger effect = lower value 0.986 | S. cerevisiae deletion strains, locus YOR265W, strain rbl2, stronger effect = lower value 1.01 | S. cerevisiae deletion strains, locus YOR270C, strain vph1, stronger effect = lower value 1.04 | S. cerevisiae deletion strains, locus YOR290C, strain snf2, stronger effect = lower value 0.99 | S. cerevisiae deletion strains, locus YOR316C, strain cot1, stronger effect = lower value 1.02 | S. cerevisiae deletion strains, locus YPL051W, strain arl3, stronger effect = lower value 1.01 | S. cerevisiae deletion strains, locus YPL055C, strain LGE1, stronger effect = lower value 0.96 and 0.983 | S. cerevisiae deletion strains, locus YPL078C, strain atp4, stronger effect = lower value 1.03 | S. cerevisiae deletion strains, locus YPL106C, strain sse1, stronger effect = lower value 0.969 | S. cerevisiae deletion strains, locus YPL240C, strain hsp82, stronger effect = lower value 1 | S. cerevisiae deletion strains, locus YPL241C, strain CIN2, stronger effect = lower value 1.01 and 0.99 | S. cerevisiae deletion strains, locus YPL256C, strain CLN2, stronger effect = lower value 0.974 | S. cerevisiae deletion strains, locus YPR119W, strain clb2, stronger effect = lower value 1.01 | S. cerevisiae deletion strains, locus YPR141C, strain kar3, stronger effect = lower value 1.02 | S. cerevisiae deletion strains, locus YPR163C, strain tif3, stronger effect = lower value 1.01 | S. cerevisiae deletion strains, locus YPR167C, strain met16, stronger effect = lower value 1.01 | S. cerevisiae deletion strains, strain wtn01, stronger effect = lower value 1.02 | S. cerevisiae strains, strain wild type, stronger effect = lower value 1
